Bioassay records: PubChem, National Center for Advancing Translational Sciences (NCATS)
Sampled rows, rich in hits. Any-hit rate of the full collection: about 4.7%.
DRD3 agonist = qHTS of D3 Dopamine Receptor Agonist: qHTS; D(3) dopamine receptor (Homo sapiens), P35462; D3R DiscoveRx beta-arrestin cells, luminescence, 90 min; max activation, %; 0.58% of 410,000 active; in the data active = max activation above about 30%; note: 0% is about no effect
Target sequence (P35462 whole entry, looked up): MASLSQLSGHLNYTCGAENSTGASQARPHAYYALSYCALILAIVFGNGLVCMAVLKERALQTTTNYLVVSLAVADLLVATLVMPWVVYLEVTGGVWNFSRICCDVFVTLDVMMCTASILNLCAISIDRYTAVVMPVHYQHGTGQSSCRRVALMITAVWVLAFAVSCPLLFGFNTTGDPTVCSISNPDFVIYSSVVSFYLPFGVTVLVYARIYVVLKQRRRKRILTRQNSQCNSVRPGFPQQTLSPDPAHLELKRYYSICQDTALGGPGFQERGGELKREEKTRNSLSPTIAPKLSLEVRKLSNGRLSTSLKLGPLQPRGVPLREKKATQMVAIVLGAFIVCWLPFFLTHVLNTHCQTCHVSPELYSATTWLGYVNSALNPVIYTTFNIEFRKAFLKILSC
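Agonist-mode cell screen: cells plated at 1500/well and incubated overnight at 37 °C, then exposed to library compounds for 90 min at 37 °C. Detection reagent was added for 30–60 min at room temperature, and luminescence was read.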
D3 antag = qHTS of D3 Dopamine Receptor Antagonist: qHTS. D(3) dopamine receptor (Homo sapiens), P35462. D3R cells, DiscoveRx beta-arrestin luminescence, antagonist mode; stronger effect = lower value. max response, negative = inhibition, %. 2.5% of 360,000 active. AID 652054, 2013; in the data active = max response below about -50%; inconclusive = no clear call, values can overlap the other calls; note: % is set by controls: 0 for no effect and ±100 for the full control effect
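Cells plated overnight at 1500 cells/well, then exposed to library compounds with dopamine controls for 90 minutes at 37 degrees C. DiscoveRx reagent added for 30–60 minutes at room temperature; luminescence read, quantitative HTS format.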
TGFb SMAD3 inh = qHTS for Inhibitors of TGF-b | Potency, µM (highest dose often 46.1 µM), without a hit: at the top dose activity, negative = inhibition, hits mostly inhibitors | 1.2% of 410,000 active | AID 588855, 2011 | HepG2 CAGA-GFP TGF-b/SMAD3 reporter, GFP fluorescence, 18 h; TGF-beta stimulated, 500 pg/mL final; note: potency is the fitted concentration of half-maximal effect; % is set by controls: 0 for no effect and ±100 for the full control effect; nearly all actives have a fitted effect of over 65% in size
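HEPG2 CAGA-GFP cells (1000/well, DMEM with 1% FBS) were pre-incubated 2 h at 37 degrees C, given compound by pin tool, then stimulated with TGF-beta at 500 pg/mL final for 18 h before per-cell GFP fluorescence imaging.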
HepG2 tox-1 = qHTS for Inhibitors of TGF-b: Cytotox Counterscreen; 0.76% of 410,000 active; Potency, µM (top dose mostly 46.1 µM), for the others: at the top dose activity change, negative = cytotoxicity, actives largely listed as cytotoxic; HepG2 CAGA-GFP viability, ATP luminescence, 18 h; AID 588856, 2011; note: potency is the fitted concentration of half-maximal effect
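CellTiter-Glo luminescence gave cytotoxicity after 18 hours at 37 degrees C. The cells were HepG2 CAGA-GFP in 1% FBS DMEM, stimulated with 500 pg/mL TGF-beta after compound addition. %Activity was normalised to no-cell wells (complete cell-killing) and DMSO (no toxicity), and curves were fitted and classified.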
ATXN viability = Viability Counterscreen for Primary qHTS for Inhibitors of ATXN expression; S2 cells (HEK-293 line with an ATXN2-luciferase reporter) viability, CellTiter-Fluor protease fluorescence, 24 h; 0.49% of 400,000 active; Potency, µM (top dose mostly 56.7 µM), actives largely listed as cytotoxic; note: potency is the fitted concentration of half-maximal effect; nearly all actives have a fitted effect of over 40% in size
ATXN2 expr inh = Primary qHTS for Inhibitors of ATXN expression; HEK-293 ATXN2-luciferase reporter, luminescence, 24 h; Potency, µM (titrated, usually from 57 µM), for the others: top-dose activity change, negative = inhibition, hits mostly inhibitors; 0.72% of 360,000 active; note: potency is the fitted concentration of half-maximal effect; % is set by controls: 0 for no effect and ±100 for the full control effect; nearly all actives have a fitted effect of over 55% in size
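ATXN2-luciferase reporter cells (luciferase flanked by upstream and downstream ATXN2 gene portions) were treated 24 h at 37 °C with compounds at up to 57 uM. SteadyGlo luminescence gave expression; GF-AFC fluorescence gave viability.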
TGFb CAGA inh = qHTS for Inhibitors of TGF-b: Confirmation of Cherry Picks | shares compounds with TGFb SMAD3 inh | 63% of 1,600 active | HepG2 CAGA-GFP TGF-b reporter, GFP fluorescence, 18 h; cells stimulated with TGF-beta, 500 pg/mL | Potency, µM (series often up to 46.1 µM), inactives show at the top dose activity, negative = inhibition, most hits filed as inhibitors | AID 720534, 2013; note: potency is the fitted concentration of half-maximal effect; % is set by controls: 0 for no effect and ±100 for the full control effect; nearly all actives have a fitted effect of over 65% in size
HepG2 tox-2 = qHTS for Inhibitors of TGF-b: Cytotox Counterscreen for Cherry Picks | shares compounds with TGFb SMAD3 inh | HepG2 CAGA-GFP viability, ATP luminescence, 18 h; cells stimulated with TGF-beta, 500 pg/mL | Potency, µM (titrated, usually from 46.1 µM), for inactives: top-dose activity, negative = cytotoxicity, hits mostly inhibitors | 27% of 1,600 active | AID 720535, 2013; note: potency is the fitted concentration of half-maximal effect; % is set by controls: 0 for no effect and ±100 for the full control effect; nearly all actives have a fitted effect of over 70% in size
TGFb CCL64 inh = qHTS for Inhibitors of TGF-b: CCL64 Cells Orthogonal Assay for Cherry Picks; Potency, µM (doses to about 46.1 µM), without a hit: at the highest dose activity, negative = inhibition, usual class: inhibitors; shares compounds with TGFb SMAD3 inh; 41% of 1,600 active; CCL64 CAGA-GFP reporter, TGF-b stimulated, GFP fluorescence, 18 h; AID 720536, 2013; note: potency is the fitted concentration of half-maximal effect; nearly all actives have a fitted effect of over 65% in size
COP TGFb inh = qHTS for Inhibitors of TGF-b: Hit Validation in HepG2 Cells using COP promoter; shares compounds with TGFb SMAD3 inh; HepG2 COP-GFP TGF-b reporter, GFP fluorescence, 18 h; cells stimulated by added recombinant TGF-beta; Potency, µM (highest dose often 46.1 µM), inactives show top-dose activity, negative = inhibition, actives largely listed as inhibitors; 3% of 1,600 active; note: potency is the fitted concentration of half-maximal effect; nearly all actives have a fitted effect of over 70% in size
Numbers without * were called inactive; i = inactive; ? = inconclusive; · = no result shown. Unless noted, calls come from the whole dose curve; as a rule, active = well fitted curve in the direction sought with a large enough effect; inconclusive = small, poorly fitted or top-dose-only effect, or another doubt; inactive = no such curve, though single readings can be large; an effect the other way counts as inactive or inconclusive.

SMILES	DRD3 agonist	D3 antag	TGFb SMAD3 inh	HepG2 tox-1	ATXN viability	ATXN2 expr inh	TGFb CAGA inh	HepG2 tox-2	TGFb CCL64 inh	COP TGFb inh
O=C(NC1CCCCC1)C(c1cccnc1)N(C(=O)CCl)c1cccc(Cl)c1 (centres undefined)	-6	?	10µM*	22µM*	11µM*	20µM*	5.8µM*	9.2µM*	4.6µM*	?
CCOC(=O)c1c(-c2ccc(C)o2)csc1NC(=O)COC(=O)c1cccs1	1	0	14%	-6%	i	1%	·	·	·	·
CC(C)C[C@@H](CN1CCCC1CN1C(=S)NC[C@@H]1Cc1ccc(O)cc1)N1C[C@H](Cc2ccc(O)cc2)N(CC2CCCCC2)C1=S (some centres undefined)	9	-17	10µM*	-100%	?	?	8.2µM*	?	?	?
COc1cccc(/C=N/Nc2ccc([N+](=O)[O-])cn2)c1O	9	?	0.79µM*	i	?	8.9µM*	1.6µM*	?	?	23%
COc1cc(OC)c(OC)cc1CN1CCCC(n2cc(C(=O)N3CCCCC3)nn2)C1 (centres undefined)	·	·	·	·	i	·	·	·	·	·
O=S(=O)(c1ccc2ccccc2c1)N1CCN(C2Cc3ccccc3C2)CC1	9	-27	5µM*	-15%	i	-12%	-23%	5%	11%	1%
CC(C)(C)n1ncc2c(=O)n(Cc3c(F)ccc(F)c3Cl)cnc21	·	·	4%	-33%	·	·	·	·	·	·
COc1cc2ccccc2cc1C(=O)Nc1ccc(Cc2ccncc2)cc1	15	40	?	-17%	?	-19%	8.2µM*	?	12µM*	43%
CCC1Oc2ccc(C)cc2N(CC(=O)NCCN2CCCCCC2)C1=O (centres undefined)	-29	?	-20%	-18%	i	-6%	·	·	·	·
CC(CN1CCCC1)OC(=O)c1ccccc1Cl (centres undefined)	-8	?	-10%	-2%	i	3%	·	·	·	·
C(=C\c1ccnc2ccccc12)/c1cc2c3c(c1)CCCN3CCC2	·	·	-30%	-43%	·	·	·	·	·	·
C[C@]12c3[nH]c4ccc(Cl)cc4c3CCN1C(=O)[C@@H](CC(=O)NCCC1=CCCCC1)C[C@@H]2C(=O)N1CCOCC1	5	-9	?	-26%	?	?	16µM*	-9%	?	2%
CCCCC(O)(c1ccc(OC)cc1)C(CN1CCOCC1)c1ccccc1 (centres undefined)	-9	-3	0%	-2%	i	?	·	·	·	·
O=c1[nH]c(=O)c2ncn(C3OC(CO)C(O)C3O)c2[nH]1 (centres undefined)	·	·	20%	6%	·	·	·	·	·	·
